From PubChem BioAssay
HT1080 IDH1KD tx: toxicity to HT-1080 IDH1 knockdown cells (counter line). Potency, µM (titrated, usually from 46.1 µM), for inactives: top-dose activity, negative = toxicity, actives largely listed as cytotoxic. HT-1080 IDH1 knockdown viability, ATP luminescence, 48 h. 2% of 360,000 active. AID 686971;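 further: potency means the concentration at half of the fitted maximal effect; 0% = DMSO wells and -100% = cell-free medium wells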
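Luminescent ATP read-out (CellTiter-Glo, 10 min at room temperature) after 48 h compound exposure at 37 °C gave viability of IDH1-knockdown HT-1080 cells. Activity was normalised to DMSO and cell-free wells, then fitted as concentration-response curves.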
TDP1 cell noCPT: qHTS for Inhibitors of human tyrosyl-DNA phosphodiesterase 1 (TDP1): qHTS in cells in absence of CPT | 15% of 420,000 active | Potency, µM (top dose mostly 46.2 µM), for inactives: at the top dose activity change, negative = growth inhibition, hits mostly inhibitors | DT40 Tdp1-/- hTDP1 cells, no CPT, ATP luminescence, 48 h | AID 686978, 2013; further: potency means the concentration at half of the fitted maximal effect; nearly all actives have a fitted effect of over 55% in size
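Camptothecin absent (DMSO only). Human TDP1-complemented DT40 knockout cells, 400 cells/well, 37 °C for minimum 48 hr; ATP measured via CellTiter-Glo, 30 min dark incubation, luminescence.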
12-LOX inh: inhibitors of human 12S-lipoxygenase ALOX12. P18054. Potency, µM (series often up to 108 µM), for inactives: top-dose activity change, negative = inhibition, hits mostly inhibitors. purified 12hLO, xylenol orange hydroperoxide absorbance. 1.1% of 580,000 active; further: potency means the concentration at half of the fitted maximal effect
Target sequence (P18054 whole entry, looked up): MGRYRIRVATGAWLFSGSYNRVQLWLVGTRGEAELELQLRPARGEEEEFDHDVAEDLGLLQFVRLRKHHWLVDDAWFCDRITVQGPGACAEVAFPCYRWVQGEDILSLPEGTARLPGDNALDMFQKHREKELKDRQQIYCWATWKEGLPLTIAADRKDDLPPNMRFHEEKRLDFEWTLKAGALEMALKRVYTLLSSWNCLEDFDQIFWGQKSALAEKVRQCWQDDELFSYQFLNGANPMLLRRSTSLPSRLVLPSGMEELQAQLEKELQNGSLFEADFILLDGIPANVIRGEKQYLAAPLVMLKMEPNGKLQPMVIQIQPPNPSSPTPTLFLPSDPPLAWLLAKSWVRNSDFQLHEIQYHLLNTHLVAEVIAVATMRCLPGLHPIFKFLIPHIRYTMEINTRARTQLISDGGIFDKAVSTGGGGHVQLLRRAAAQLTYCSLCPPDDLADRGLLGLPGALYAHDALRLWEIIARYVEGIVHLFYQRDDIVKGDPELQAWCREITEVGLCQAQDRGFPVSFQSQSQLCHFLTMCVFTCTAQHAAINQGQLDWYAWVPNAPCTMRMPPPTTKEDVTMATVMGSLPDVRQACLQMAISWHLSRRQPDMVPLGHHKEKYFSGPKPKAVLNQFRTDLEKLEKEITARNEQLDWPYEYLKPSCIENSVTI
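Hydroperoxide product was detected by ferrous iron/xylenol orange as the 573 to 405 nm absorbance ratio. Arachidonic acid at 40 uM (final) was turned over for 30 min at room temperature by 150 nM human 12hLO, pH 7.0 Hepes buffer, after 15 min compound preincubation.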
TDP1 cell CPT: growth inhibition of DT40 Tdp1-/-;hTDP1 cells with camptothecin (screen for TDP1 inhibitors). chicken DT40 Tdp1-/-;hTDP1 cells + 20 nM CPT, ATP luminescence, 48 h. Potency, µM (doses to about 46.2 µM), for the others: at the top dose activity change, negative = growth inhibition, usual class: inhibitors. 12% of 420,000 active. AID 686979; further: potency means the concentration at half of the fitted maximal effect; nearly all actives have a fitted effect of over 55% in size
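Chicken DT40 Tdp1-/- cells stably complemented with human TDP1 were seeded at 400 cells/well in medium containing 20 nM camptothecin, exposed to pin-transferred compounds, and grown at 37 °C for at least 48 hr. Viability was read as ATP luminescence.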
HT1080NT lethal: kills 2HG-producing HT-1080-NT fibrosarcoma cells; Potency, µM (titrated, usually from 46.1 µM), for inactives: at the top dose activity, negative = less viability, hits mostly cytotoxic; 1.6% of 360,000 active; AID 686970; HT-1080-NT fibrosarcoma viability, CellTiter-Glo ATP luminescence, 48 h;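 further: NT is the 2HG producing partner of a matched IDH1 knockdown line; potency means the concentration at half of the fitted maximal effect; 0% = DMSO-treated cells and -100% = media-only wells without cells; nearly all actives have a fitted effect of over 55% in size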
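Compounds were tested in concentration-response format on HT-1080-NT cells for 48 hours at 37 degrees C. Cell viability came from CellTiter-Glo luminescence; curves were classified by r2, response magnitude and activity.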
IL1B secr inh: inflammasome signaling inhibition, IL-1 beta readout | 4.7% of 360,000 active | AID 743279 | activity change, % at 57.5 µM | THP-1 LPS/ATP IL-1B secretion, AlphaLISA, 16 h; active compounds read low; in the data active means activity change below about -50%; inconclusive means mostly about -30% to -49%
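Secreted IL-1B measured by AlphaLISA bead assay after 16 h compound exposure of THP-1 cells; compounds (final up to 57.5 uM) added 1 h before LPS (250 ng/mL) and ATP (1.25 mM) stimulation; lower signal means less secretion.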
Numbers without * were called inactive; [ ] = dose if it differs, or a comment. The full list was thinned out, with hits kept by preference. Unless noted, the call rests on the fitted dose curve; in most records, active means well fitted curve in the direction sought with a large enough effect; inconclusive means small, poorly fitted or top-dose-only effect, or another doubt; inactive means no such curve, though single readings can be large; an effect the other way counts as inactive or inconclusive. Unless noted, on the % scale 0 is the no-effect control and ±100 the full control effect.

For O=C(NC1CCCCC1)C(c1cccs1)N(Cc1cccs1)C(=O)c1ccco1 (stereo not drawn) the results were HT1080 IDH1KD tx -1.1%, TDP1 cell noCPT 9.2µM*, 12-LOX inh -27.1%, TDP1 cell CPT 14.6µM*, HT1080NT lethal 8.2% and IL1B secr inh -11.8.
For COc1ccc(C(=O)CCS(=O)(=O)c2ccc(C)cc2)cc1OC the results were HT1080 IDH1KD tx inconclusive, TDP1 cell noCPT 3.26µM*, 12-LOX inh -63.8%, TDP1 cell CPT 3.66µM*, HT1080NT lethal -5.6% and IL1B secr inh -81.9*.
`Cn1nnc2cc(C(=O)NC3CCCCC3)ccc21` gave HT1080 IDH1KD tx 15.2%, TDP1 cell noCPT -0.7%, 12-LOX inh 0.0%, TDP1 cell CPT 4.7%, HT1080NT lethal 20.6% and IL1B secr inh 29.8.
Cc1cc2oc(C(=O)N(Cc3ccco3)Cc3ccccc3Cl)c(C)c2cc1C was read as TDP1 cell noCPT 14.6µM*, 12-LOX inh -19.2% and TDP1 cell CPT inconclusive.
`CN(C)S(=O)(=O)N(C)CC1COc2ccccc2O1` (stereo not drawn) gave 12-LOX inh 3.9%.
`CCCN(CC1CCOC1)C(=O)c1ccc(F)cc1F` (stereo not drawn) gave 12-LOX inh 37.4%.
Screening CCOC(=O)c1cccc(NC(=O)CC2C(=O)N(c3ccc(Cl)cc3)C(=O)N2C2CCCC2)c1 (stereo not drawn) returned TDP1 cell noCPT 18.4µM*, 12-LOX inh inconclusive and TDP1 cell CPT 20.6µM*.
Screening Cc1cc(C(F)(F)F)n(-c2nc(C(=O)N/N=C/c3ccc(F)cc3)cs2)n1 returned HT1080 IDH1KD tx -4.3%, TDP1 cell noCPT inconclusive, 12-LOX inh 0.0%, TDP1 cell CPT 16.4µM*, HT1080NT lethal -16.2% and IL1B secr inh -24.7.
`O=C(CCCc1ccccc1)N1CCC2(CC1)CC(Cc1nc(-c3cccnc3)no1)CCO2` (stereo not drawn) gave 12-LOX inh 24.6%.
`COc1ccc(OCC(=O)Nc2cc(NC(=O)c3ccco3)ccc2OC)cc1` gave HT1080 IDH1KD tx -7.9%, TDP1 cell noCPT inconclusive, 12-LOX inh 24.5%, TDP1 cell CPT -15.4%, HT1080NT lethal -1.7% and IL1B secr inh -54.8*.
`Cc1ccc(CN2CCSc3ccc(C(=O)N4CCN(c5ncccn5)CC4)cc32)cc1` gave HT1080 IDH1KD tx 9.1%, TDP1 cell noCPT 16.4µM*, TDP1 cell CPT 20.6µM*, HT1080NT lethal 4.3%[9.24 µM] and IL1B secr inh -62.4*.
Screening CC(=O)c1cccc(OCC(=O)N2CCN(c3ccc(C(F)(F)F)cn3)CC2)c1 returned HT1080 IDH1KD tx 11.4%, TDP1 cell noCPT 14.6µM*, 12-LOX inh -3.3%, TDP1 cell CPT inconclusive, HT1080NT lethal 9.8% and IL1B secr inh -2.2.
For O=C(NN1CCOCC1)c1ccn(COc2cccc(Cl)c2Cl)n1 the results were 12-LOX inh 15.9%.
`O=C(Nc1ccc(Cl)cc1)N1CCC2(CC1)CCN(Cc1cccs1)c1ccccc1O2` gave 12-LOX inh -1.0%.
Cc1ccc2cc3c(NC(=O)c4ccco4)nn(C)c3nc2c1 was read as HT1080 IDH1KD tx -14.0%, TDP1 cell noCPT inconclusive, 12-LOX inh 13.5%, TDP1 cell CPT -31.0%, HT1080NT lethal -11.3% and IL1B secr inh -0.6.
`O=C(c1cccnc1)N1CCC2(CC1)C(=NC1CCCCC1)NC(=O)N2c1cccnc1` gave 12-LOX inh 4.3%.
`CCN1C(=O)c2ccccc2S(=O)c2ccc(C(=O)NCc3ccccc3OC)cc21` (stereo not drawn) gave TDP1 cell noCPT 23.1µM*, 12-LOX inh -23.4% and TDP1 cell CPT inconclusive.
`CCc1nnc2sc(-c3ccc(CNC(=O)C(C)(C)Oc4ccc(Cl)cc4)cc3)nn12` gave 12-LOX inh 67.7%.
For COC1CN(c2cccc(F)c2)C12CCN(C(=O)CC1CCCCC1)CC2 (stereo not drawn) the results were 12-LOX inh -3.9%.
COc1cc(CCN2C(=O)N[C@@H](CCc3ccccc3)C(C(C)=O)=C2C)cc(OC)c1OC was read as HT1080 IDH1KD tx 11.7%, TDP1 cell noCPT 23.1µM*, TDP1 cell CPT inconclusive, HT1080NT lethal 21.9% and IL1B secr inh -3.7.
Screening COC(=O)c1ccc(/C=N/Nc2nc(N3CCCCC3)nc(N3CCCCC3)n2)cc1 returned HT1080 IDH1KD tx 7.0%, TDP1 cell noCPT -43.8%, 12-LOX inh 3.0%, TDP1 cell CPT -9.5%, HT1080NT lethal inconclusive and IL1B secr inh 0.0.
For CC(=O)c1ccc(NC(=O)Cn2c(=O)nc(-c3ccccc3)c3ccccc32)cc1 the results were TDP1 cell noCPT -18.9%, 12-LOX inh -9.2% and TDP1 cell CPT 5.1%.
For CSc1ncc(Cl)c(C(=O)Nc2nnc(SC/C=C/c3ccccc3)s2)n1 the results were HT1080 IDH1KD tx 21.1%, TDP1 cell noCPT -7.8%, 12-LOX inh 2.0%, TDP1 cell CPT -8.8%, HT1080NT lethal 0.0% and IL1B secr inh 16.3.
COC(=O)c1sc2nc(CN(C)Cc3ccc(F)cc3)[nH]c(=O)c2c1C was read as 12-LOX inh -2.0%.
CC(=O)Nc1cccc(Oc2nc(NCC3CC3)nc3ccsc23)c1 was read as HT1080 IDH1KD tx -28.9%, TDP1 cell noCPT 20.6µM*, 12-LOX inh -5.1%, TDP1 cell CPT 16.4µM*, HT1080NT lethal -21.6% and IL1B secr inh 0.0.
COc1cc(NC(=O)c2nn(C)c(=O)c3ccccc23)cc(OC)c1OC was read as 12-LOX inh -14.6%.
